From PubChem
Rows were chosen to be rich in hits. Some 4.6% of all compounds tested hit in one or more screens of this group.
D1 antagonist: human D1 dopamine receptor antagonism | 3.2% of 360,000 active | HEK293 TREx D1 cells, calcium flux, dopamine EC80; stronger effect = lower value | activity change, negative = inhibition, % at 10 µM | P21728 | AID 504652; in the data active = activity change below about -30%
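After overnight tetracycline induction at 30 C, force-coupled D1 HEK293 cells took up a no-wash calcium dye at room temperature. Compounds were added and monitored 180 s, and the response to EC80 dopamine was then recorded.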
D1 potentiator: enhances dopamine response at the human D1 receptor | P21728 | HEK293 TREx D1 cells, calcium flux, dopamine EC20 potentiation | potentiation, % at 10 µM | 0.036% of 360,000 active | AID 504651; in the data active = potentiation above about 30%
TRHR PAM: allosteric enhancers of human TRH receptor; P34981; TRHR cells, fluo-8 calcium fluorescence, EC20 TRH enhancement; enhancement, % at 2 µM; 0.66% of 360,000 active; in the data active = enhancement above about 30%
Target sequence (P34981 whole entry, looked up): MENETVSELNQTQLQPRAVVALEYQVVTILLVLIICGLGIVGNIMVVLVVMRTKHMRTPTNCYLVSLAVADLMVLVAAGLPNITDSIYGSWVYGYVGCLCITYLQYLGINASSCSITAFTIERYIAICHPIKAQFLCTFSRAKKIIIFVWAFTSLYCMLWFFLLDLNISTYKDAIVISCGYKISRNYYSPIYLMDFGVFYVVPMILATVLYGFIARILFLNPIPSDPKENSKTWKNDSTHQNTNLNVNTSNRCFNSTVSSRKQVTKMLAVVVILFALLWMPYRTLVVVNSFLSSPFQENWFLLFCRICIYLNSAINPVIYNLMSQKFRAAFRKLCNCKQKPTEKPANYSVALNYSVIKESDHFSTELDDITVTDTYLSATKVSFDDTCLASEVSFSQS
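TRHR-expressing cells loaded with fluo-8 calcium dye were read kinetically (ex 480/em 530) during compound addition, then stimulated with an EC20 of TRH (10 nM final). Enhancement of the Gq-mediated intracellular calcium response was scored.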
TRHR agonist: agonists of human TRH receptor; TRHR cells, calcium flux fluo-8, FDSS agonist mode; AID 493084; activation, % at 2 µM; 0.18% of 360,000 active
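In this calcium-flux screen, cells bearing human TRHR are dye-loaded with fluo-8, baselined for 10 cycles, then exposed to library compounds; positive kinetic calcium responses during the agonist phase mark hits, with TRH as control.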
D1 ag: agonists of human D1 dopamine receptor | P21728 | HEK293 T-REx D1 cells, calcium flux, agonist mode | AID 504660 | activation, % at 2 µM | 1% of 360,000 active
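Agonism was scored from calcium flux recorded over 180 s (1 read/s) after pintool compound addition, following a 10-cycle baseline. Cells were inducible force-coupled HEK293 TREx D1, plated overnight at 30 C and loaded with no-wash calcium dye.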
Each line names hits and unclear results; the compound was inactive in the other large screens. Rule as the data show it, unless noted: active = activation above about 30%; inactive = the rest.

Cc1csc2nc(COC(=O)c3ccccc3NC(=O)c3cccc(Br)c3)cc(=O)n12	D1 antagonist -53
COc1ccc(CCNC(=O)COC(=O)CSc2ccc([N+](=O)[O-])cc2)cc1OC	D1 antagonist -45
COc1ccc(CNC(=O)C2CCN(C(=O)c3cccc(Cl)c3)CC2)cc1	D1 antagonist -35
O=C(Nc1ccc(Nc2ccccc2)cc1)c1ccc(F)cc1	none
CC(=O)Nc1ccc(Sc2ncccc2C(=O)Nc2ccc(OC(F)(F)F)cc2)cn1	D1 antagonist -60, D1 ag 115
Cc1nn(C)c(C)c1S(=O)(=O)N(CC(=O)NCCc1ccccc1)c1ccc(C(C)C)cc1	none
CC(=O)c1cccc(NC(=O)c2cc(C(C)C)on2)c1	D1 antagonist -36
CCOC(=O)c1c(NC(=S)NCc2ccccc2)sc2c1CCN(C(=O)OCC)C2	D1 antagonist -40.2
COc1ccc(NCc2cccn2-c2nnc(N3CCCCC3)s2)cc1OC	none
Cc1ccc(C)c(C(=O)COC(=O)c2ccccc2N2C(=O)C3C4CCC(C4)C3C2=O)c1 (stereo not given)	D1 antagonist -42
COC(=O)c1ccc(CN2C(=O)NC(CC(C)C)C2=O)cc1 (stereo not given)	D1 antagonist -32
COc1c(Cl)cc(Cl)cc1/C=C(\C#N)c1nc2ccccc2[nH]1	D1 antagonist -60.6
O=C(CSc1n[nH]c(-c2ccccc2Cl)n1)N1CCN(c2ccccc2)CC1	none
Cc1cc(C=C2C(=O)c3ccccc3C2=O)c(C)n1-c1cccc(C(=O)O)c1	none
CC(=O)OCc1cnc(C)c2oc(=O)c(C(=O)Nc3cccc(F)c3)cc12	D1 antagonist -46
Cc1nnc(N2CCCC(C(=O)NCCc3ccc(Cl)cc3)C2)c2nn(-c3ccccc3)c(C)c12 (stereo not given)	none
COc1ccccc1CNC(=O)CSC1=Nc2ccccc2N=C(c2ccc(F)cc2)C1	none
COc1ccc2[nH]c(=O)c(CN(Cc3nnnn3Cc3ccccc3)CC3CCCO3)cc2c1 (stereo not given)	none
Oc1cccc(Nc2nc(O)c(/C=C3\C=Nc4ccccc43)s2)c1	D1 ag 34.3
COc1ccc(S(=O)(=O)N2CCC(C(=O)NCc3cccnc3)CC2)cc1OC	D1 antagonist -52
O=C(Nc1ccc2nc(SCC(=O)N3CCCC3)sc2c1)c1ccccc1F	none
Cc1cc(NC(=O)c2ccc(-c3ccc(F)c(Cl)c3)o2)no1	none
CCOc1cc(C(=O)NCCc2csc(-c3ccc(C)cc3)n2)cc(OCC)c1OCC	none
Cc1cccc(OCc2nnc(SCC(=O)NCC3CCCO3)n2C)c1 (stereo not given)	TRHR PAM 37
COc1ccc(C(=O)Nc2ccc3ccccc3c2)cc1	none
CSc1nnc(C)c(/C=C/Nc2ccc(Cl)cc2)n1	TRHR agonist 31, D1 ag 80
Cc1ccc(-n2nc(CO)c(C(=O)NCCCCc3ccccc3)n2)cc1	none
COC(=O)c1ccc(OCCOc2ccccc2)cc1	none
O=C(NCCS(=O)(=O)N1CCN(c2ccccc2F)CC1)c1ccc(F)c(F)c1	D1 antagonist -33
OC(CNCc1ccncc1)c1ccccc1 (stereo not given)	none
Cc1nn(C(=O)c2cccc(F)c2)c(C)c1S(=O)(=O)N1CCCCCC1	none
Cc1ccc(C(=O)OCC(=O)Nc2ccc3c(c2)OCO3)cc1S(=O)(=O)N1CCOCC1	D1 antagonist -77
CCN1CCOC(=O)C1CC(=O)Nc1cc(C)cc(C)c1 (stereo not given)	none
CCN1C(=O)/C(=C/C=C2\N(CC)c3cc(S(=O)(=O)N(C)C)ccc3N2c2ccccc2)SC1=S	D1 ag 83
O=C1c2oc3ccccc3c(=O)c2C(c2ccccc2F)N1Cc1ccc2c(c1)OCO2 (stereo not given)	none
O=c1cc(-c2ccccc2)n2c(SCc3c(F)cccc3Cl)nnc2[nH]1	none (no result: D1 antagonist)
O=C(CSC(=S)N1CCCC1)Nc1ncc(Cl)cc1Cl	TRHR PAM 31
Cc1cccc(NC(=O)CN2C(=O)C3(SCC(=O)N3c3ccccc3)c3ccccc32)c1 (stereo not given)	D1 antagonist -36
CCCN(C(=O)Cn1ncc2c1-c1ccccc1OC2)c1cccc(C)c1	none
CCc1ccc(-c2cn3c(n2)sc2cc(C(=O)NCCc4ccc(OC)cc4OC)ccc23)cc1	none
Cc1ccc(NC(=O)CSc2nc(-c3ccco3)cc(C(F)(F)F)n2)cc1C	none
Cc1ccccc1OCCC(=O)OCC(=O)NCCNC(=O)COC(=O)CCOc1ccccc1C	D1 antagonist -43.3
O=C(Nc1ccccc1)c1cccc(S(=O)(=O)Nc2cccc(F)c2)c1	D1 antagonist -40.1
O=C(NN1C(=O)/C(=C/c2ccc(O)cc2)SC1=S)c1ccccc1O	D1 ag 67.3
CC(=O)N1c2ccc(S(=O)(=O)NCC3CCC(C(=O)Nc4cccc(C)c4C)CC3)cc2CC1C (stereo not given)	none
CC1(C)N([O-])C(c2ccccc2)=C[N+](=O)C1(C)C	none
Cc1ccc(S(=O)(=O)NNC(=O)c2sccc2-n2cccc2)cc1	D1 antagonist -43
COc1ccc(N2CCN(S(=O)(=O)CCNC(=O)c3ccco3)CC2)cc1	none
CCOC(=O)c1ccc(NS(=O)(=O)c2ccc(Br)s2)cc1	none
O=C(CSc1nc2cc(S(=O)(=O)N3CCOCC3)ccc2o1)Nc1c(F)cccc1F	D1 antagonist -32
CCOC(=O)c1ccc(NC(=O)c2nn(C)c3c2COc2ccccc2-3)cc1	none
O=C(NCc1ccc(N2CCCC2=O)cc1)c1cc(COc2c(F)cccc2F)on1	D1 antagonist -31.8
Cc1cccc(CS(=O)(=O)c2ncc(Cl)c(C(=O)Nc3c(C)cccc3C)n2)c1	D1 antagonist -32
CCOc1ccc2nc(N(CCN(C)C)C(=O)c3cc4ccccc4cc3OC)sc2c1	none
CN(C)c1ccc(NS(=O)(=O)c2ccc(-c3csnn3)cc2)cc1	D1 ag 30
COCCNC(=O)c1ccccc1NC(=O)c1nsc2ccccc12	none
COCCNC(=O)CN(Cc1ccc2c(c1)OCO2)C(=O)CCC(=O)Nc1nccs1	none
COc1ccc(NC(=O)N2CCCc3ccccc32)cc1OC	D1 antagonist -55
Cc1cc(C)cc(NC(=O)C(=O)NC(C)c2ccccc2)c1 (stereo not given)	none
CCCCOc1ccc(C(=O)Nc2ccc(CN3CCOCC3)cc2)cc1	D1 antagonist -36
C/C(CC(=O)Nc1ccc2c(c1)OCCO2)=N\NC(=O)COc1ccccc1	TRHR PAM 37
Clc1ccccc1OCCCCN1CCCC1	none
Cc1ccc(C2=[N+]([O-])C3(CCCCC/C3=N\O)N(O)C2(C)C)o1 (stereo not given)	none
COc1cc(-c2c(C(C)=O)c(C)nc3c2C(=O)c2ccccc2-3)cc(OC)c1OC	none
